Assay results as given in PubChem BioAssay (NCATS).
Where “and” joins values, the source holds several entries; their conditions need not be identical. Equal values may be shown once. Some compounds were tested as several samples or in several runs, with calls that do not always agree. Calls of active or inactive are those of the source. Unless noted, calls follow the shape of the dose curve; as a rule, active = well fitted curve in the direction sought with a large enough effect; inconclusive = small, poorly fitted or top-dose-only effect, or another doubt; inactive = no such curve, though single readings can be large; an effect the other way counts as inactive or inconclusive.

Columns and labels:
[1] = Cell Viability - HepG2 (AID 433; calls by dose curve;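 also: potency is read from the fitted curve at half-maximal effect; cells exposed to compound for 40 hours; potency for ATP loss meaning cytotoxicity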); details: qHTS
How it was run: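 Read-out is luciferase-based quantitation of cellular ATP as a measure of viable HepG2 cells after 40 h treatment at 37 °C. Signal decrease is scaled between DMSO-only and 100 uM tamoxifen controls, with AC50 fitted by the Hill equation.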

[2] = Cellular Toxicity (caspase-3) H-4-II-E (AID 663); details: H-4-II-E rat hepatoma, scaled: DMSO 0%, 100 µM tamoxifen 100%; at 92.2 µM (top of the series);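 also: cells exposed to compound for 16 hr before readout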
How it was run: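 Luminescence from caspase-cleaved aminoluciferin substrate, read 20 min after reagent addition, reports caspase 3/7 activation in rat H-4-II-E cells after 16 hr compound exposure. Normalized to DMSO (basal) and 100 uM tamoxifen (100%); AC50 from Hill fits.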

[3] = biological target: Cytochrome P450 3A4 (Homo sapiens) (UniProt P08684); experiment: qHTS Assay for Inhibitors and Substrates of Cytochrome P450 3A4 (AID 884); details: recombinant CYP3A4, Luciferin-PPXE luminescence; series mostly up to 57.1 µM; also: nearly all actives have a fitted effect of over 50% in size; also: potency is read from the fitted curve at half-maximal effect
How it was run: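 20 nM human CYP3A4 with 25 uM Luciferin-PPXE (at KM) in 200 mM KPO4, preincubated 10 min with compound; NADPH regeneration started a 60 min RT reaction. Luciferin detected by luminescence, normalized to 57 uM ketoconazole as full inhibition.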

[4] = MultiTox-Fluor Cytotoxicity Assay - LYMP1-001 - Dead Cells (AID 946); details: LYMP1-001 lymphoblastoid cells, dead-cell protease fluorescence; series mostly up to 92.2 µM; also: potency is read from the fitted curve at half-maximal effect
How it was run: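 AC50 from Hill fit of concentration-response; data normalized to DMSO (basal) and 15 uM tetraoctylammonium bromide (100%). LYMP1-001 lymphoblastoid cells, 2500/well, 16 hr compound at 37 C; dead-cell protease fluorescence, Ex/Em 485/520.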

[5] = MultiTox-Fluor Cytotoxicity Assay - LYMP1-001 - Live Cells (AID 947); details: LYMP1-001 lymphoblastoid cells, live-cell protease fluorescence viability; series mostly up to 92.2 µM; also: potency is read from the fitted curve at half-maximal effect
[6] = MultiTox-Fluor Cytotoxicity Assay - LYMP1-002 - Dead Cells (AID 960); details: LYMP1-002 lymphoblastoid cells, dead-cell protease fluorescence; series mostly up to 46.1 µM; also: nearly all actives have a fitted effect of over 60% in size; also: potency is read from the fitted curve at half-maximal effect
How it was run: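 Human lymphoblastoid cells (LYMP1-002), 2500/well in complete medium, were exposed to compounds for 16 hr at 37 C. Dead-cell protease activity was read as bis-AAF-R110 fluorescence (Ex/Em 485/520), normalized to DMSO and 15 uM tetraoctylammonium bromide; AC50 from Hill fits.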

[7] = Cell Viability - LYMP2-013 (AID 970); details: LYMP2-013 lymphoblastoid cells viability; series mostly up to 92.2 µM; also: nearly all actives have a fitted effect of over 55% in size; also: potency is read from the fitted curve at half-maximal effect
How it was run: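 Human lymphoblastoid cells, 2500/well, were preincubated 5 hr at 37 C, then treated with compounds for 24 hr at 37 C in complete medium. Intracellular ATP was read by CellTiter-Glo luminescence; AC50 from Hill-equation fits of concentration-response data.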

[8] = Cell Viability - LYMP2-002 (AID 977); details: LYMP2-002 lymphoblastoid cell viability, qHTS; series mostly up to 92.2 µM; also: potency is read from the fitted curve at half-maximal effect
How it was run: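 Luminescent ATP readout (CellTiter-Glo, 30 min room temperature) after 24 h compound exposure at 37 C of a human lymphoblastoid line, 2500 cells/well. AC50 values derived by standard Hill fitting of qHTS concentration-response data.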

[9] = Cell Viability - LYMP2-006 (AID 978); details: LYMP2-006 lymphoblastoid cell viability, qHTS; series mostly up to 92.2 µM; also: nearly all actives have a fitted effect of over 60% in size; also: potency is read from the fitted curve at half-maximal effect
How it was run: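 Cells are seeded at 2500 per well and rested 5 hr at 37 C. Compounds are added across a concentration series for 24 hr at 37 C, after which ATP is quantified by luciferase luminescence.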

[10] = Cell Viability - LYMP2-010 (AID 981); details: LYMP2-010 lymphoblastoid cell viability, qHTS; series mostly up to 92.2 µM; also: nearly all actives have a fitted effect of over 55% in size; also: potency is read from the fitted curve at half-maximal effect
How it was run: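 Human lymphoblastoid LYMP2-010 cells (2500/well) were preincubated 5 hr at 37 C, then exposed to compounds for 24 hr at 37 C in complete medium. Intracellular ATP was measured by CellTiter-Glo luminescence after 30 min at room temperature; AC50 from Hill-fitted concentration-response.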

[11] = Cell Viability - LYMP2-014 (AID 983); details: LYMP2-014 lymphoblastoid cells, viability qHTS; series mostly up to 92.2 µM; also: nearly all actives have a fitted effect of over 50% in size; also: potency is read from the fitted curve at half-maximal effect
How it was run: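 Human lymphoblastoid cells (2500/well) were pre-incubated 5 hr at 37 C, then exposed to compounds in complete medium for 24 hr at 37 C. Intracellular ATP was read by CellTiter-Glo luminescence after 30 min at room temperature; AC50 from Hill fits.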

[12] = Cell Viability - LYMP2-022 (AID 987); details: LYMP2-022 lymphoblastoid cell viability; series mostly up to 92.2 µM; also: nearly all actives have a fitted effect of over 55% in size; also: potency is read from the fitted curve at half-maximal effect
How it was run: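 Human lymphoblastoid cells, 2500/well, preincubated 5 hr at 37 C, then exposed to compounds over a concentration range for 24 hr at 37 C in complete medium. Viability read as intracellular ATP by CellTiter-Glo luminescence after 30 min at room temperature; AC50 from Hill fits.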

[13] = Cell Viability - LYMP2-024 (AID 988); details: LYMP2-024 lymphoblastoid cell viability; series mostly up to 92.2 µM; also: nearly all actives have a fitted effect of over 60% in size; also: potency is read from the fitted curve at half-maximal effect
How it was run: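 Human lymphoblastoid cells (2500/well) in complete medium were preincubated 5 hr at 37 C, then exposed to compounds for 24 hr at 37 C. Intracellular ATP was read by CellTiter-Glo luminescence; AC50 from Hill-equation fits of concentration-response data.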

[14] = Cell Viability - LYMP2-026 (AID 989); details: LYMP2-026 lymphoblastoid cell viability, qHTS; series mostly up to 92.2 µM; also: nearly all actives have a fitted effect of over 50% in size; also: potency is read from the fitted curve at half-maximal effect
How it was run: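 Human lymphoblastoid cells (2500/well) in complete medium were preincubated 5 hr at 37 C, then exposed to compounds for 24 hr at 37 C. Cellular ATP was read by CellTiter-Glo luminescence; AC50 from Hill-equation fits of concentration-response data.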

[15] = biological target: Estrogen receptor (Homo sapiens) (UniProt P03372); experiment: qHTS assay for small molecule antagonists of estrogen receptor alpha signaling (AID 588513; active = well fitted curve in the direction sought with a large enough effect in the signal ratio, with a control signal flat, not every such curve was filed as active; inconclusive = small, poorly fitted or top-dose-only effect, or effect the other way, or a change in a side signal; inactive = no such curve, though single readings can be large or run the other way; the % refers to the signal ratio; also: potency is read from the fitted curve at half-maximal effect); details: ER-alpha-UAS-bla HEK293, beta-lactamase ratio, antagonist mode; series mostly up to 76.9 µM
How it was run: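 Fluorescence from CCF4 substrate after 2 h at room temperature gave reporter activity; cells had been exposed to compound and 0.5nM 17-beta-estradiol for 18 h at 37 C. Hill-equation fitting yielded IC50 and maximal response.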

[16] = biological target: Peroxisome proliferator-activated receptor delta (Homo sapiens) (UniProt Q03181); experiment: qHTS assay for small molecule agonists of peroxisome proliferator-activated receptor delta signaling (AID 588534; calls by dose curve;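 also: 0% = DMSO basal wells and 100% = positive control agonist at 10 µM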); details: HEK293T PPARdelta-UAS-bla, beta-lactamase ratio, 18 h; series mostly up to 76.7 µM
How it was run: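 Cell-based beta-lactamase reporter assay run in agonist mode: cells seeded and incubated 5 hrs at 37 C, compounds added and incubated 18 hrs at 37 C. CCF4 dye fluorescence read after 2 hrs at RT; EC50 and efficacy from Hill fits.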

[17] = biological target: Vitamin D3 receptor (Homo sapiens) (UniProt P11473); experiment: qHTS assay for small molecule agonists of vitamin D receptor signaling (AID 588543; calls by dose curve;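 also: 0% = DMSO basal and 100% = reference agonist control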); details: HEK293T VDR-UAS-bla, beta-lactamase ratio, 16 h; series mostly up to 76.8 µM
How it was run: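 Reporter cells (HEK293T, VDR-UAS-bla) were seeded in medium with 2% charcoal-stripped serum and incubated 5 h, then compounds in concentration series were added for 16 h at 37 °C. Stimulation was scaled between DMSO basal and 50 nM 1α,25-dihydroxyvitamin D3.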

[18] = qHTS assay for small molecule disruptors of the mitochondrial membrane potential - 1 hr assay (AID 651754; calls by dose curve; also: nearly all actives have a fitted effect of over 35% in size; also: potency is read from the fitted curve at half-maximal effect); details: series mostly up to 92.2 µM
How it was run: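 HepG2 cells, attached overnight at 37C, were exposed to compound or DMSO vehicle for 1 hr at 37C, 5% CO2, then stained with Mito-MPS dye for 30 min. Red aggregate versus green monomer fluorescence reports membrane potential.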

[19] = qHTS assay for cell viability of HEK293 cells (AID 743288); details: ATP luminescence (CellTiter-Glo), 18 h; max response: stronger effect = lower value; also: nearly all actives have a fitted effect of over 50% in size; also: potency is read from the fitted curve at half-maximal effect; as to max response: % is scaled to controls: 0 for no effect and ±100 for the full control effect
How it was run: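 HEK293 parental, 2,000 cells/well; ≥5 h pre-incubation 37 C; pintool compound addition; 18 h, 37 C; CellTiter-Glo 30 min RT; luminescence read.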

Sequence of Vitamin D3 receptor (Homo sapiens) (P11473 whole entry, looked up): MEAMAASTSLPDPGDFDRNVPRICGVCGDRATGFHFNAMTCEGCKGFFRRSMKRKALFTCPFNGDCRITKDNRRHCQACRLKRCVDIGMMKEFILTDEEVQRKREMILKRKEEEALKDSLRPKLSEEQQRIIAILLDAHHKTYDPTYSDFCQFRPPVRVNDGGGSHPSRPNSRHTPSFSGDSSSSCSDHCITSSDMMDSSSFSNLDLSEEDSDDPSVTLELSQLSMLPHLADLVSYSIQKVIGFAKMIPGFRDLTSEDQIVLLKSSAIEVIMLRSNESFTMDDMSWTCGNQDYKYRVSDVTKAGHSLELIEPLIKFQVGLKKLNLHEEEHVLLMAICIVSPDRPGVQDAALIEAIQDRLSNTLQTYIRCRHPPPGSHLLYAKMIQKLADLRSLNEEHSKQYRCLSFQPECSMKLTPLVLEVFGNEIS
Sequence of Estrogen receptor (Homo sapiens) (P03372 whole entry, looked up): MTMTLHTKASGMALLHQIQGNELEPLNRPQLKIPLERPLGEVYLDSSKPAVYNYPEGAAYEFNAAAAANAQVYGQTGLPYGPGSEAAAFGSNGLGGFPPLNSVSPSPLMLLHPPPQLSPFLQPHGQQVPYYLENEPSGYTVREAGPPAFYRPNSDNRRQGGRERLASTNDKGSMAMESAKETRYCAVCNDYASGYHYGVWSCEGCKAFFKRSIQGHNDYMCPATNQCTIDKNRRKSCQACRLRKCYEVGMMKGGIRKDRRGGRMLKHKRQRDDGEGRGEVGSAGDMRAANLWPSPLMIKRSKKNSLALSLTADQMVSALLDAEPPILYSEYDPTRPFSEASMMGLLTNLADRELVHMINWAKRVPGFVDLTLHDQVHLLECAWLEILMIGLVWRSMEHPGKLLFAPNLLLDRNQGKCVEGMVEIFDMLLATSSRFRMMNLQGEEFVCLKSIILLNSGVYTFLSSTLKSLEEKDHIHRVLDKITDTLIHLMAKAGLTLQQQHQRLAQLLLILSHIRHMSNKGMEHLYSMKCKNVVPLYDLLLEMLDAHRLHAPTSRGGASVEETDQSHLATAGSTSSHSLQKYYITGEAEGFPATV
Sequence of Cytochrome P450 3A4 (Homo sapiens) (P08684 whole entry, looked up): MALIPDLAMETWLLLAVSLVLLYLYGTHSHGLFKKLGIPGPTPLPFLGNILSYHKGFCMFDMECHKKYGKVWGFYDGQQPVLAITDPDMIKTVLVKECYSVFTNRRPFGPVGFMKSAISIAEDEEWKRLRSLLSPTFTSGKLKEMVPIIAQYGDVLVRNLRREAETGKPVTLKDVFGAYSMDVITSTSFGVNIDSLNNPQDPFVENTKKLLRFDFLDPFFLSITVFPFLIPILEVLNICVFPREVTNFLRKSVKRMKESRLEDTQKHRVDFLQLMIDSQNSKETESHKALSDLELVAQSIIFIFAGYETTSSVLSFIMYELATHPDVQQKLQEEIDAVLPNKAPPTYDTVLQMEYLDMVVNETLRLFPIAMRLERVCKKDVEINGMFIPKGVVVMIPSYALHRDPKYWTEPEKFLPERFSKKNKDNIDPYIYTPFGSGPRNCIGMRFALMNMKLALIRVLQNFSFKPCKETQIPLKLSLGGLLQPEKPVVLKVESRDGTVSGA
Sequence of Peroxisome proliferator-activated receptor delta (Homo sapiens) (Q03181 whole entry, looked up): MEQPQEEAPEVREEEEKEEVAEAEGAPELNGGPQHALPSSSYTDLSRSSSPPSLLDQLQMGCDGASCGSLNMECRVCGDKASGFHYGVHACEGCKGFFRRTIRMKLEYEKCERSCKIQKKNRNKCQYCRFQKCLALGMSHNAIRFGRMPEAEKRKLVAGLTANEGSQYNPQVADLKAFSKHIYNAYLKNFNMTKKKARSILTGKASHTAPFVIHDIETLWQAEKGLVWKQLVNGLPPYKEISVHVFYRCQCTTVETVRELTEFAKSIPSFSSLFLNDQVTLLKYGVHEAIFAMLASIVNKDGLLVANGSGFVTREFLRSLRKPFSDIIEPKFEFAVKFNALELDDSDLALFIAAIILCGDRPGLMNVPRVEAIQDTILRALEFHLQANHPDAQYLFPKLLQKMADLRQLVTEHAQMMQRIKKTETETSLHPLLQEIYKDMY

FC(F)(F)c1ccc(Cl)cc1
Potency [1]: > 92 µM (inactive)
caspase-3 activation [2]: 1.12% (inactive)
Potency [3]: inactive
Potency [4]: inactive
Potency [5]: inactive
Potency [6]: inactive
Potency [7]: inactive
Potency [8]: inactive
Potency [9]: inactive
Potency [10]: inactive
Potency [11]: inactive
Potency [12]: inactive
Potency [13]: inactive
Potency [14]: inactive
Potency [15]: inactive
outcome [16]: inactive
outcome [17]: inactive
Potency [18]: inactive
max response [19]: -1.88% (inactive) and 4.63% (inactive)

C(=NC1CCCCC1)=NC1CCCCC1
Potency [1]: 3.31 µM (active)
caspase-3 activation [2]: 91.9% (active)
Potency [3]: inactive
Potency [4]: inactive
Potency [5]: inactive
Potency [15]: inactive
outcome [16]: inactive
outcome [17]: inactive
Potency [18]: inactive

Oc1c(Cl)cc(Cl)cc1Cl
Potency [1]: > 92 µM (inactive)
max response [19]: -4.3% (inactive) and -11% (inactive)

O=C1C2(Cl)C3(Cl)C4(Cl)C(Cl)(Cl)C5(Cl)C3(Cl)C1(Cl)C5(Cl)C24Cl (stereo not given)
Potency [1]: 31.3 µM (active) and 59.3 µM (active)
Potency [3]: 10 µM (active) and 15.8 µM (active)
Potency [4]: 31.6 µM (active)
Potency [5]: 39.8 µM (active) and 50.1 µM (active)
Potency [6]: 20 µM (active) and 15.8 µM (active)
Potency [9]: 39.8 µM (active) and inactive
Potency [13]: inactive
outcome [16]: inactive
outcome [17]: inactive
Potency [18]: 3.35 µM (active) and 10.6 µM (active)
max response [19]: -22.6% (inactive) and -16.2% (inactive)

COP(=O)(OC)O/C(=C\Cl)c1cc(Cl)c(Cl)cc1Cl
Potency [1]: > 92 µM (inactive)
caspase-3 activation [2]: 2.54% (inactive)
Potency [3]: inactive
Potency [4]: inactive
Potency [5]: inactive
Potency [6]: inactive
Potency [8]: inactive
Potency [9]: inactive
Potency [15]: inactive
outcome [16]: inactive
max response [19]: -7.38% (inactive)

[CH3][Hg][Cl]
Potency [1]: 31.7 µM (active)
Potency [3]: inactive
Potency [5]: 39.8 µM (active)
Potency [7]: 3.98 µM (active)
Potency [8]: 7.94 µM (active)
Potency [9]: 5.01 µM (active)
Potency [10]: 1.58 µM (active)
Potency [11]: 3.98 µM (active)
Potency [12]: 2.51 µM (active)
Potency [13]: 2 µM (active)
Potency [14]: 5.01 µM (active)
Potency [15]: 39.8 µM [inconclusive] (active)
Potency [18]: 21.1 µM (active)
Potency [19]: 39.8 µM (active)

CN(C)c1ccc(N=O)cc1
caspase-3 activation [2]: -1.57% (inactive)
Potency [3]: inactive
Potency [5]: 10 µM (active)
Potency [6]: 3.16 µM (active)
Potency [7]: 1.58 µM (active)
Potency [8]: 2.51 µM (active)
Potency [9]: 2 µM (active)
Potency [10]: 0.631 µM (active)
Potency [11]: 2.51 µM (active)
Potency [12]: 0.631 µM (active)
Potency [13]: 0.501 µM (active)
Potency [14]: 2.51 µM (active)
Potency [15]: 22.4 µM [inconclusive] (active)
Potency [19]: 39.8 µM (active)
